# Measured potencies and affinities stand elsewhere. Active and inactive are the calls of the source. No rule for the calls is given here.
# Experiment: cytotoxicity in HEK293 cells, dose response, cytotoxicity control, cell-based, plate reader, cherry-pick (AID 651899);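 also: cells exposed to compound for 48 hours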
# Conditions: series mostly up to 26 µM
row,SMILES,outcome
1,O=C(CSc1nc2c(c(=O)n1-c1ccccc1)SCC2)N1CCN(c2ccccc2)CC1,inactive
2,O=C(N[C@H]1CC[C@@H](CCn2cc(-c3cccnc3)nn2)O[C@H]1CO)c1ccccc1F,inactive
3,C=CCn1c(COc2ccccc2F)nnc1SCCN1C(=O)c2ccccc2C1=O,inactive
4,O=C(NC1CCCc2c1cnn2-c1cc(F)cc(F)c1)c1ccc[n+]([O-])c1 (stereo unspecified),inactive
5,COc1ccc(C(=O)Nc2cccc(NC(=O)c3cccs3)c2)cc1,inactive
6,O=C(Nc1cccc(F)c1)C1CCCN(c2cnccn2)C1 (stereo unspecified),inactive
7,O=C1CCCc2c1cc(C(=O)NCCCN1CCOCC1)c(=O)n2-c1ccc(Cl)cc1,inactive
8,CSc1ccc(S(=O)(=O)N2CCC(C(=O)Nc3cccnc3)CC2)cc1,inactive
9,O=C(Nc1nccs1)[C@H]1[C@H](CO)[C@H]2Cn3c(ccc(-c4cccnc4)c3=O)[C@H]2N1CC1CCCC1,inactive
10,COc1ccc(C2c3c(-c4cc(Cl)c(C)cc4O)n[nH]c3C(=O)N2Cc2cccnc2)cc1OC (stereo unspecified),inactive
11,O=C(c1ccc(S(=O)(=O)Nc2ccccc2F)cc1)N1CCN(c2ccccc2O)CC1,inactive
12,Nn1c(SCCOc2ccccc2)nnc1-c1cccnc1,inactive
13,O=C(C[C@@H]1C[C@@H]2c3cc(NC(=O)c4cccnc4)ccc3O[C@@H]2[C@@H](CO)O1)NCc1cccnc1,inactive
14,O=C(Nc1ccc(F)cc1)NC1CCN(Cc2nnnn2Cc2ccco2)CC1,inactive
15,O=C(COc1ccc2ccc(=O)oc2c1)Nc1cccnc1,inactive
16,C[C@@H]1CN([C@@H](C)CO)C(=O)c2cc(C#Cc3cccnc3)cnc2O[C@H]1CN(C)S(C)(=O)=O,inactive

# Source: PubChem BioAssay AID651899 (Broad Institute, 2012)
